Measured values published in PubChem BioAssay AID1508600 (Functional Genomics Laboratory (NCATS/FGL), 2020).
Among all 53,000 sequences or so, about 3,700 (7%) were called active. This is one part of a sample in which actives are shown more often than they occur.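 The calls were made as follows: active = gene knockdowns whose robust z-score for IL-1 alpha signal is at least 2 or at most -2, so actives lie on both sides; inactive = the rest.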

Test: Components of the Cytosolic LPS Sensing Pathway: Gene Identification via Genome-wide siRNA Screen;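 also: robust z of the log signal after scaling to non-targeting control siRNA wells of the plate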
Settings: RAW264.7 macrophages, IL-1a HTRF, actives lie on both sides, screened at 100 nM (by protocol), cells primed 5 h with Pam3CSK4 first
Procedure, shortened: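 Using IL-1a HTRF as read-out, the screen measured release from RAW264.7 cells after 48h siRNA knockdown (100 nM), 5 h Pam3CSK4 priming and 24 h cytosolic LipidA. Values were expressed relative to negative-control wells as robust z-scores.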

Sequence | z-score
CGCGGCAUAAACAUGUAAATT against Gatc | -1.07 (inactive)
GGAUUGAAGUCCCUUUACUTT against Zdhhc16 | 2.27 (active)
GGAUGGAGUUCACAUUUUCTT against Utp11 | 0.816 (inactive)
GGCCAAGAAAAACUACUAUTT against Kcnk5 | -0.706 (inactive)
GCCUUAUCCAUAUCGACUATT against Arrdc1 | 0.831 (inactive)
GUGAAGAAAGCACUGUUGATT against Olfr978 | 0.387 (inactive)
GCAUAUUGUGCGACUUUUCTT against Utp15 | -2.16 (active)
GGCACAAACUAGAUGCAGATT against Ccdc68 | -0.669 (inactive)
CCACGAUAUUCCAGGUCUGTT against AF067063 | -1.54 (inactive)
GGUCUAUCAGAUCAUCAAATT against Pde8a | 0.584 (inactive)
GGAAGAGUGUUUAAACUAUTT against Kbtbd8 | -0.591 (inactive)
GCUGUAUGGCUAAGCAGUGTT against Olfr113 | -0.42 (inactive)
GGGAUGGAAACCCUGGAUCTT against Col3a1 | 0.438 (inactive)
CCCUGUGAAAGUGUCAUAUTT against Pigq | 1.28 (inactive)
GCUAGAGACGAGAAGAUGATT against Ano10 | -2.47 (active)
GCUGAAGGGUCUCGUAUUGTT against Hes2 | 0.262 (inactive)
CAGGGCAAGGUGAUAUCUGTT against Olfr1411 | -0.428 (inactive)
GGAGGAGAGGAGAAUAGCATT against Atp5k | -0.586 (inactive)
GGAAUAGUGAAGGUACUUUTT against Cer1 | 2.4 (active)
CCAUCAUGCCCUGUUUGCATT against Cdc42ep3 | 0.393 (inactive)
GCAGGAUUUUCACCAACAGTT against Gh | -0.215 (inactive)
UUGGUUCAACCUCAUCAUATT against Olfr869 | 2.07 (active)
CCUUAGGAUUUGAACGCGUTT against Cutc | -0.554 (inactive)

Sequence | z-score
GGAACUCUGUGGGUGAGAATT against Dock8 | -1.46 (inactive)
CCUUCAUUCUCAUGUGACCTT against Psat1 | -1.2 (inactive)
GGCUCUGGAUGAAGAACUUTT against Gfpt2 | 4.13 (active)
GAUGACUAGCUCUACUUUATT against Olfr738 | -0.0882 (inactive)
CGGUGAAGACUAUCAUGGUTT against Tln1 | -0.791 (inactive)
CGACAAGAAAACAUACUAGTT against Gins4 | 2.28 (active)
GGAAAAAUGGGAGUUUGAATT against Ccdc83 | -0.291 (inactive)
GGAGGUAUUUACCAAAGAUTT against Acer2 | 0.453 (inactive)
CCCUUACAACUCAAGUAUCTT against Lrig3 | 2.1 (active)
CGAACGUGAUGAGUUAUGGTT against Vmn1r83 | -2.67 (active)
GCUAAACAGACAACUCAACTT against Rufy2 | 1.04 (inactive)
CCCUGUAACCAAUAAGAAGTT against Snrpa1 | -0.401 (inactive)
GCUCUUCAUAACUCUUGCUTT against Olfr1392 | -0.288 (inactive)
GGAAACGAUGACAUUUCAATT against Pnrc2 | 0.0147 (inactive)
GCUGAGUUGACUCCUACUGTT against Mcpt1 | -2.23 (active)
CCAGAUUCCUCUUGGCCGATT against Spryd7 | 0.36 (inactive)
GGUGGACUUCGAGAACAUATT against Cyp2d26 | 0.75 (inactive)
GGAUCAUGCAAACCAAAGCTT against 4930522H14Rik | 0.193 (inactive)
GCCCUCUGUGAGUAGUAAUTT against Shroom3 | 0.603 (inactive)
GCUGUUAUAACCUUGUUACTT against Rspry1 | 1.19 (inactive)
CGGAGUUCAGCAUUUACCCTT against Shld2 | 0.428 (inactive)
GCACCAGCUCUAAUUCAGATT against Herpud2 | 1.48 (inactive)
GGUAUCUUCUCUUGGAAAATT against Tex12 | -0.533 (inactive)

Sequence | z-score
GCCUGUUCUCAAGACUGACTT against Sema4a | 2.06 (active)
GCAGGUUAAGUAGCUGACATT against Dync1li2 | -2.37 (active)
GCCGAGCUCAUCAUCAUGATT against Prss40 | 2.5 (active)
GCUAAUUGUUCACUAAAGGTT against 1700029H14Rik | 0.655 (inactive)
GGAGAAGAUUCCAGAAGCCTT against Tcf15 | -1.42 (inactive)
GCCUUUGAUAAAAGUCCGGTT against Saxo2 | -0.93 (inactive)
GGCUCCUAGUGAUUAAAAGTT against 4930578I06Rik | 0.0788 (inactive)
CCUACUACAUCCGCUACUGTT against Apba2 | -0.366 (inactive)
GGCGGCCUUAGUAGAUAUCTT against Acsl4 | 0.677 (inactive)
CUUUGUCAGCCAUGUAUCCTT against Tas2r104 | 0.468 (inactive)
GGGUAGGAAACAAACACAGTT against Cox11 | -0.234 (inactive)
GGAAUCAUGCUGAAAGAGATT against Apom | -0.123 (inactive)
GGUCAAUUCCAUGAUUACGTT against Pgm3 | 0.538 (inactive)
GGAGAAGAGUCAAGAGCUCTT against Vxn | 0.103 (inactive)
GCGAGAGUGAAAACAUCCATT against Fam78b | 0.331 (inactive)
GGCAAAGAUGAUGGAAAAATT against Srp68 | 0.307 (inactive)
GGAGAUCCUUCAUUACCUGTT against Psap | -1.34 (inactive)
GGCACUCAAUGGUGAGCAATT against Sipa1 | 2.03 (active)
GGAAAGAACAACAAAGGAGTT against Snx9 | 0.84 (inactive)
GGACACCAUAUGGUUAGCUTT against Tedc1 | -2.25 (active)
GCUUGGCUUCAGCAUAUGCTT against Phox2b | -0.867 (inactive)
GGAUACAAAGAGAGUUGUCTT against Eif3c | 1.23 (inactive)
CCAGACAUGAUACUCCGGCTT against Tssk3 | 2.57 (active)
